Giardia kill = kills Giardia lamblia; actives 0.15% (n = 340,000); activity change, % at 7.66 µM, hits read low; Giardia lamblia trophozoite viability; in the data active means activity change below about -80%; inconclusive means between about -30% and that limit;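 further: parasites exposed to compound for two days anaerobically before the ATP read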
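ATP-content bioluminescence gauges trophozoite survival. Cells (100/well) receive compound and incubate anaerobically for 48 hrs at 37 deg C; detection reagent follows for 15-30 min at room temperature.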
Anesthetic bind = candidate novel general anesthetic via apoferritin binding | apoferritin/1-aminoanthracene competitive binding, fluorescence | actives 0.074% (n = 350,000) | P02791 | AID 485281 | Potency, µM (highest dose often 77.5 µM), most hits filed as inhibitors; further: nearly all actives have a fitted effect of over 20% in size
Target sequence (P02791 2-175 limits assumed): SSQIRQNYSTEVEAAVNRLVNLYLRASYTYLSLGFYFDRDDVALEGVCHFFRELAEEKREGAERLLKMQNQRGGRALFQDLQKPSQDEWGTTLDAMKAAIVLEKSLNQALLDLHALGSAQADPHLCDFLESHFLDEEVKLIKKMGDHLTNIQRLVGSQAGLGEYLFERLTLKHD
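In PBS, apoferritin at 10 uM is loaded with 1-AMA from a 50% saturated solution. After 10 min of compound exposure at ambient temperature, reduced 535 nm fluorescence indicates probe displacement.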
Nrf2 ARE act = activates Nrf2 signaling; Potency, µM (titrated, usually from 46.1 µM), actives largely listed as activators; AREc32 ARE-luciferase reporter (MCF7-derived line), luminescence, 24 h; AID 624171; actives 0.31% (n = 410,000); further: nearly all actives have a fitted effect of over 65% in size
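Cells of the AREc32 ARE-luciferase line are plated in OPTI-MEM containing 5% FBS and left overnight at 37 deg C. Compounds are pinned in, incubation continues 24 hr, and firefly luciferase signal is then measured.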
mIDH1 inhibitor = human IDH1 R132H inhibition. O75874. IDH1-R132H enzyme, NADPH consumption, diaphorase/resazurin fluorescence. Potency, µM (titrated, usually from 76.6 µM), actives largely listed as inhibitors. actives 0.093% (n = 390,000). AID 602179; further: nearly all actives have a fitted effect of over 65% in size
Target sequence (O75874 whole entry R132H, stated change not applied): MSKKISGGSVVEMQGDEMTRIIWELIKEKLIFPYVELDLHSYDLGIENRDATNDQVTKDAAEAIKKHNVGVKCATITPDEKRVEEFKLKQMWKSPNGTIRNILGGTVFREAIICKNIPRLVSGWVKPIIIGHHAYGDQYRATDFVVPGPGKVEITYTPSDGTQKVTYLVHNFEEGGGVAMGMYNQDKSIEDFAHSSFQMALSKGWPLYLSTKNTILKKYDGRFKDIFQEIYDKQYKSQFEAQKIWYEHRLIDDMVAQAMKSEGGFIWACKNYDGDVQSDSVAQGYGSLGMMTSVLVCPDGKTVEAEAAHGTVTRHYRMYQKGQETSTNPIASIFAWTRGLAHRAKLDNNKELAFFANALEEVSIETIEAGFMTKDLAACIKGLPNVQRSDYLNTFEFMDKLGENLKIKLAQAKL
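IDH1-R132H (0.5 ug/mL) preincubated 30 min with compound, then NADPH (0.016 mM) and alpha-KG (2 mM) added; 80 min at RT, pH 7.5. Remaining NADPH coupled via diaphorase/resazurin to fluorescence (540/590 nm); concentration-response curves normalized to no-enzyme control.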
A549 tox = A549 cytotoxicity, counter-screen for Nrf2 inhibitors. actives 0.16% (n = 390,000). AID 504648. A549 ARE-Fluc cells, CellTiter-Fluor viability, 18-24 h. Potency, µM (doses to about 46 µM), hits mostly inhibitors
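A549 ARE-Fluc cells in 5% FBS OPTI-MEM, 5000 cells/well, rested 2 h then exposed to compounds in concentration-response for 18-24 h at 37 °C. Viability by CellTiter-Fluor fluorescence (Ex 405/Em 525) after 30 min; luciferase luminescence (BugLite, 15 min, RT) read afterwards.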
Nrf2 block = inhibitors of Nrf2 signaling. A549 ARE-Fluc reporter, luciferase luminescence, 18-24 h. Potency, µM (series often up to 46 µM), actives largely listed as inhibitors. actives 2.1% (n = 360,000). AID 504444; further: nearly all actives have a fitted effect of over 60% in size
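Nrf2 function is reported as luminescence of an ARE-controlled luciferase in A549 cells. Compounds were tested at several concentrations, and a CellTiter-Fluor read on the same wells flagged cytotoxicity.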
Hits are given with their value; – = inactive; ? = inconclusive; · = no result given; [ ] = another dose, or the depositor's remark. Hits are enriched below; roughly 2.3% of the tested compounds scored in any of these assays. Unless noted, the call rests on the fitted dose curve; in most records, active means well fitted curve in the direction sought with a large enough effect; inconclusive means small, poorly fitted or top-dose-only effect, or another doubt; inactive means no such curve, though single readings can be large; an effect the other way counts as inactive or inconclusive.

SMILES	Giardia kill	Anesthetic bind	Nrf2 ARE act	mIDH1 inhibitor	A549 tox	Nrf2 block
CCOC(=O)CSc1nc2ccc(NC(=O)c3ccc(C)cc3)cc2s1	·	–	–	–	–	–
O=c1oc2ccccc2c(NC2CCCCC2)c1NS(=O)(=O)c1ccc(F)cc1	–	–	–	–	–	?
Clc1ccccc1-c1ncc(-c2ccccc2)o1	?	?	10µM	–	–	?
CCCC(=O)N1CCN(c2ccc(NC(=O)c3ccc(N4CCCC4)c([N+](=O)[O-])c3)cc2Cl)CC1	–	·	–	–	–	–
NS(=O)(=O)c1ccc(N/N=C/c2cn(-c3ccccc3)nc2-c2ccccc2)c([N+](=O)[O-])c1	–	–	–	–	20.6µM	23.1µM
O=C(NCc1cccnc1)c1ccc([N+](=O)[O-])cc1	–	–	–	–	–	–
CCOC(=O)c1ccc(-c2ccc3ncnc(NCc4cccs4)c3c2)o1	·	·	·	·	?	–
CCCN(CCC)Cc1c(C(=O)N/N=C/c2cccs2)nnn1-c1nonc1N	–	–	–	–	–	–
NS(=O)(=O)c1ccc(Nc2ncccc2[N+](=O)[O-])cc1	-91	–	–	–	–	·
c1ccc(-c2cc3c(-n4cccc4)ncnc3o2)cc1	–	–	3.2µM	–	–	–
COc1cc(/C=C(\C#N)c2ccccn2)ccc1OCc1ccccc1Cl	–	–	–	–	–	–
O=C(c1cccc(S(=O)(=O)N2CCN(c3ccccc3)CC2)c1)N1CCCC(C(F)(F)F)C1 (configuration not stated)	–	·	–	–	–	13µM
Cc1[nH]c2ccccc2c1SCc1nnc(SCc2ccccc2)n1C	–	–	–	–	–	26µM
CCNc1ccc(Br)cc(C(=O)/C=C/c2ccc(Cl)cc2Cl)c1=O	–	?	?	–	?	26µM
Cc1ccc(N(C(=O)COc2ccccc2C)S(=O)(=O)c2ccc(Cl)cc2)cc1	·	?	–	–	–	–
O=C(CSC1=NCCS1)N1CCN(c2ccc(Cl)cc2)CC1	?	–	–	–	–	?
CC1CCN(Cc2c(C(=O)N/N=C/c3ccc(OC(C)C)cc3)nnn2-c2nonc2N)CC1	–	–	–	–	?	23.1µM
Cc1ccc(N(Cc2cccs2)C(=O)c2ccccc2Cl)cc1	·	–	–	–	–	–
O=S(=O)(NCC(Nc1ccc(Cl)cc1)c1ccccc1)c1ccc(Cl)cc1 (configuration not stated)	–	–	–	–	?	21µM
COc1cc(NC(=O)c2ccccc2Cl)ccc1NC(=O)c1cccs1	–	–	–	–	–	?
Cc1cccc(CSc2cccc3cccnc23)c1	–	?	22.4µM	–	–	–
Cc1ccc(CNc2ncnc3onc(C)c23)cc1	·	–	–	–	–	8.2µM
COc1ccc(S(=O)(=O)NCc2ccco2)c2ccccc12	–	–	?	–	?	3.7µM
COc1ccc(CNc2ccc3c(c2)ncn3-c2ccccc2OC)cc1	–	?	–	–	–	18µM
COc1ccc(OC)c(NC(=O)CSc2ccc(-c3sc(C)nc3C)nn2)c1	·	–	–	–	–	·
SMILES	Giardia kill	Anesthetic bind	Nrf2 ARE act	mIDH1 inhibitor	A549 tox	Nrf2 block
Cc1ccc(S(=O)(=O)NCC(Nc2cccc(Cl)c2)c2ccccc2)cc1 (configuration not stated)	·	–	–	–	–	?
COc1ccc(C(CCN2CCOCC2)c2c(OC)cc(OC)c3ccc(=O)oc23)cc1 (configuration not stated)	?	·	–	–	14.6µM	–
Cc1cc(N2CCC(C)CC2)nc2ccc(NC(=O)/C=C/c3cccc(Cl)c3)cc12	·	–	–	–	–	–[9.27 µM]
COc1ccc(N2CCN(C(=O)CSc3nc(-c4ccc(C(C)C)cc4)no3)CC2)cc1	·	–	–	–	–	?
CCOc1cc(S(=O)(=O)NCCc2c(C)[nH]c3ccc(C)cc23)ccc1Br	·	–	–	–	–	–
COc1ccc(C(=O)NC(=S)N(Cc2ccccc2)Cc2ccccc2)cc1	–	–	–	–	–	18µM
O=C(NCCc1ccccc1)c1ccc(Cn2c(=O)c3cccn3c3cccnc32)cc1	·	–	–	–	–	–
Cc1nc2scc(-c3ccccc3)c2c(=O)n1N=C1C=CC(=O)C=C1	–	?	10µM	–	–	–
O=C1c2ccccc2-c2onc3c(NCCO)cc(NC4CCCCC4)c1c23	·	–	–	–	?	21µM
Cc1cccc(Cn2c(-c3cccs3)nc3ccccc32)c1	·	–	–	–	–	–
c1ccc2c(N3CCCCC3)ncnc2c1	–	–	–	–	–	?
COC(=O)c1cccc(NC(=O)C2CCN(S(=O)(=O)Cc3ccccc3)CC2)c1C	·	–	–	–	–	–
Cc1ccc2c(CNCc3cccs3)c(C(=O)O)n(Cc3ccc(F)cc3)c2c1	·	–	–	–	11.6µM	–
CC(C)C(=O)Nc1cccc(C(=O)OCC(=O)c2ccc(Cl)cc2Cl)c1	–	–	–	–	?	21µM
CC(=O)c1cccc(N(C(=O)CNC(=O)c2ccco2)C(C(=O)NC2CCCC2)c2ccc(C)o2)c1 (configuration not stated)	–	–	–	–	–	–
CC(C)NC(=O)C1CCN(c2nc3ccccc3nc2C(F)(F)F)CC1	·	–	–	–	–	–
COc1ccc2oc(=O)cc(CN3CCN(c4ccc(F)cc4)CC3)c2c1	·	–	–	–	–	?
